According to PubChem BioAssay AID2685 (National Center for Advancing Translational Sciences (NCATS), 2010):
About 2,100 (0.66%) of roughly 320,000 compounds were called active. Inconclusive results (about 53%) are left out. Calls follow the shape of the dose curve; as a rule, active = well fitted inhibition curve with a large enough effect in the signal ratio, with a control signal flat (not every such curve was filed as active); inconclusive = small, poorly fitted or top-dose-only effect, or effect the other way, or a change in a side signal; inactive = flat fitted curve, though single readings scatter; the % refers to the signal ratio. Many of the other results were omitted from the sample, so actives are more common in it than they were.

experiment: qHTS Assay for Lipid Storage Modulators in Drosophila S3 Cells; settings: BODIPY lipid droplet fluorescence, 18-24 h, cells fed with added oleic acid; cell number change: measured here: cell count max response; series mostly up to 46.1 µM; lipid storage change, negative = inhibition: at the top concentration;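 as to cell number change: cells counted by Cell Tracker Red CMTPX staining in the red channel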; as to lipid storage change, negative = inhibition: % is scaled to controls: 0 for no effect and ±100 for the full control effect
Description: NIH Molecular Libraries Probe Production Centers Network [MLPCN] NIH Chemical Genomics Center [NCGC] MLPCN Grant: 1 R03 MH085686-01 Assay Submitter (PI): Beller, Mathias; Max-Planck-Institut fur Biophysikalische Chemie NCGC Assay Overview: Storing lipids as a reservoir for energy or the anabolism of elementary metabolites is a common feature of probably all cells and is conserved from bacteria to humans. The universal cellular lipid storage organelle is the so-called lipid storage droplet (LD). Although ubiquitous, LDs share a simple structure composed of a hydrophobic core that harbors the storage lipids, which is shielded by a droplet-specific phospholipid monolayer to which proteins are attached. The current model of LD biogenesis involves an incorporation of the lipid core into the membrane leaflets of the endoplasmic reticulum (ER) followed by a subsequent budding-like maturation of a LD, which ultimately pinches off. Once released, LD volume can increase by localized lipogenesis or fusion of existing droplet. Storage lipids are re-mobilized enzymatically by lipase activity. Lipase regulation in the adipocyte is heavily studied and involves multiple components including catecholamine signaling, the LD-associated proteins Perilipin and comparative gene identification (CGI-58) and at least two lipases named hormone sensitive lipase (HSL) and adipocyte triglyceride lipase (ATGL). LD regulation outside of the adipocyte is poorly understood and only few components are known. However, there is an urgent need to learn more about ectopic fat depots as mislocalized storage of lipids, for example in the liver or muscle, is an eminent health problem associated with insulin resistance or the metabolic syndrome. We developed a laser-scanning cytometer assay to enable 1,536-well screening and combined the results of the small molecules screen with an RNAi database based on lipid storage.
Triacsin C (Sigma-Aldrich T-4540), an inhibitor of long-chain fatty acyl CoA synthetase that blocks synthesis of triglycerides, was used as a positive control for lipid under-storage. A total of 23 nL of compound solution of different concentrations were transferred to the assay plates using a Kalypsys pin tool equipped with a 1,536-pin array containing 10-nL slotted pins (FP1S10, 0.457-mm diameter, 50.8 mm long; V&P Scientific). One microliter of oleic acid (400 uM) was added, and the plate was lidded with stainless steel rubber gasket lined lids containing pinholes. […] Fluorescence was detected by excitation of the fluorophores with a 488-nm laser on an Acumen Explorer (TTP Lab Tech). The total intensity in channel 2 (500-530 nm) reflected lipid droplet accumulation. Cells were detected using channel 3 (575-640 nm) with 5-um width and 100-um depth filters. The ratio of the number of objects in PMT channel 2 over the number of objects in PMT channel 3 was also calculated. Percent activity was computed relative to an internal control (100% inhibited lipid droplet deposition due to the presence of 20 uM Triacsin C), which was added to 32 wells/plate.
Potency is read from the fitted curve at half-maximal effect.

Row | SMILES | lipid storage change, negative = inhibition | cell number change | outcome | Potency
1 | CCN(CC)C(=O)c1ccc(NC(=O)COc2ccc(-c3nn(C)c(=O)c4ccccc34)cc2)cc1 |  | -2.38% | inactive | 
2 | O=C(Nc1ccc(F)cc1)N1CC2CC(C1)c1cccc(=O)n1C2 (stereo not drawn) | -5.85% (inactive) | -3.93% |  | 
3 | Cc1cc(N2CCN(C)CC2)nc2ccccc12 | 3.1% (inactive) | 21.8% |  | 
4 | Cc1ccc(NP(=O)(Oc2ccccc2F)Oc2ccccc2F)cc1 | -27.5% (inactive) | -20.4% |  | 
5 | COc1ccc(CC(C)NCCc2ccc(OC)c(OC)c2)cc1 (stereo not drawn) |  | 5.07% | inactive | 
6 | Cc1cccc(-n2c(/C=C/c3ccccn3)nc3ccccc3c2=O)c1 |  | -12.4% | inactive | 
7 | C#CC[N+]1(C)[C@@H]2CC(OC(=O)C(CO)c3ccccc3)C[C@H]1C(O)C2 (stereo partly drawn) | 0.585% (inactive) | 7.57% |  | 
8 | O=c1c2cc(Cl)cc(Cl)c2nc(CN2CCOCC2)n1-c1ccccc1F | 20% (inactive) | -6.69% |  | 
9 | O=c1c2ccccc2nc(/C=C/c2ccccn2)n1-c1ccccc1 |  | 5.25% | inactive | 
10 | COc1ccc(CN2C(=O)NC(=O)/C(=C/c3ccc([N+](=O)[O-])s3)C2=O)cc1 | -13.4% (inactive) | 7.76% |  | 
11 | COc1ccc(N2CCN(Cc3nc4ccccc4[nH]3)CC2)cc1 | -14.5% (inactive) | 15.8% |  | 
12 | Cc1cccc(-n2c(/C=C/c3ccc([N+](=O)[O-])o3)nc3ccccc3c2=O)c1 |  | 9.44% |  | 5.17 µM (active)
13 | O=C(Nc1cccc(Cl)c1)N1C[C@H]2C[C@@H](C1)c1cccc(=O)n1C2 | 17.1% (inactive) | -7.76% |  | 
14 | CSc1nc(N2CCN(C)CC2)c2ccccc2n1 | 2.69% (inactive) | 12% |  | 
15 | C/C=C1/CC(C)C(C)(O)C(=O)OCC2CCN3CCC(OC1=O)C23 (stereo not drawn) | 1.68% (inactive) | 3.31% |  | 
16 | Cc1ccccc1-n1c(/C=C/c2ccccn2)nc2ccccc2c1=O | 21.2% (inactive) | 15.7% |  | 
17 | COC(=O)C(O)(c1ccc(N(C)S(=O)(=O)c2ccccc2)cc1)C(F)(F)F (stereo not drawn) | 15.7% (inactive) | -19.2% |  | 
18 | Cc1ccc(N2C(=O)/C(=C/c3ccc(CN(CCC#N)S(C)(=O)=O)o3)C(=O)NC2=S)cc1 | -8.75% (inactive) | 9.59% |  | 
19 | CCOc1cccc(CNCCc2c(C)[nH]c3ccc(OC(F)(F)F)cc23)c1O | -20.3% (inactive) | -1.8% |  | 
20 | COc1ccc(-n2c(CN3CCOCC3)nc3ccccc3c2=O)c(OC)c1 | -6.32% (inactive) | -3.52% |  | 
21 | c1ccc(C2CC3CC(c4ccco4)N2O3)cc1 (stereo not drawn) | 6.42% (inactive) | 2.08% |  | 
22 | CN1C2CCC1CC(OC(=O)c1cc(Cl)cc(Cl)c1)C2 (stereo not drawn) |  |  |  | 23.1 µM (active)
23 | COc1ccc(C(=O)OC2C[C@H]3CC[C@H](C2)N3C)cc1OC (stereo partly drawn) | -1.64% (inactive) |  |  | 

Row | SMILES | lipid storage change, negative = inhibition | cell number change | outcome | Potency
24 | CCN(CC)C(=O)c1ccc(NC(=O)c2cn(-c3ccccc3)nc2-c2ccc(OC)cc2)cc1 |  | -6.07% |  | 2.31 µM (active)
25 | CN1CCN(Cc2nc3ccccc3c(=O)[nH]2)CC1 |  | -23.1% |  | 29.1 µM (active)
26 | O=C(c1ccc2c(c1)OCO2)C1CCCN(Cc2ccccn2)C1 (stereo not drawn) | 22.4% (inactive) | 1.62% |  | 
27 | COc1cccc(CNCCc2ccccc2)c1OC | -9.36% (inactive) | 7.84% |  | 
28 | Cc1ccc(NP(=O)(Oc2ccccc2F)Oc2ccccc2F)cc1C |  | -29.4% |  | 32.6 µM (active)
29 | CN1CCN(c2ccc(NC(=O)C(C)(C)C)cc2)CC1 | -5.61% (inactive) | -9.28% |  | 
30 | Cc1ccc(-n2c(/C=C/c3ccccn3)nc3ccccc3c2=O)cc1 |  | 27.8% |  | 6.51 µM (active)
31 | CCN(CC)C(=O)c1ccc(NC(=O)c2ccc(-c3nn(C)c(=O)c4ccccc34)cc2)cc1 | 2.66% (inactive) | 4.89% |  | 
32 | CN1C2CCC1CC(OC(=O)c1ccc(Cl)cc1)C2 (stereo not drawn) | 6.86% (inactive) | 1.41% |  | 
33 | Cc1ccc(N=Cc2c(O)n(C)c(=O)n(C)c2=O)cc1 |  | -14% | inactive | 
34 | CN1CCN(c2ccc(C=O)cc2)CC1 |  | -17.6% |  | 23.1 µM (active)
35 | O=C(Nc1ccc(Cl)cc1)N1CC2CC(C1)c1cccc(=O)n1C2 (stereo not drawn) |  | -2.6% |  | 1.84 µM (active)
36 | CC(C(O)c1ccccc1)N(C)CCn1cnc2c1c(=O)n(C)c(=O)n2C (stereo not drawn) | 16.1% (inactive) | 3.11% |  | 
37 | COc1cccc(CNC2CN3CCC2CC3)c1OC (stereo not drawn) |  | -7.47% |  | 29.1 µM (active)
38 | CCOC(=O)C(C)(CC)NC(=O)CSP(=S)(OCC)OCC (stereo not drawn) |  |  | inactive | 
39 | CN1CCN(c2ccc(N)c(N3CCN(C)CC3)c2)CC1 |  | 19% | inactive | 
40 | Nc1ccccc1C(=O)c1ccccc1 | 6.34% (inactive) | 17.1% |  | 
41 | C[C@]12CCC3[C@@H](CC[C@H]4C[C@@H](O)CC[C@]34C)C1CCC2=O (stereo partly drawn) |  | 15.3% | inactive | 
42 | Fc1ccccc1CNC1CN2CCC1CC2 (stereo not drawn) | -9.85% (inactive) | 4.51% |  | 
43 | CNP1(NC)=NC(C(F)(F)F)=NC(C(F)(F)F)=N1 | -21.3% (inactive) |  |  | 
44 | Cc1cccc(-n2c(-c3ccc([N+](=O)[O-])cc3)nc3ccccc3c2=O)c1 | 10.9% (inactive) | -0.157% |  | 
45 | O=P(Nc1cccc(F)c1)(Oc1ccccc1F)Oc1ccccc1F | -5.33% (inactive) | 10.8% |  | 
46 | [N-]=[N+]=NCc1cn2cccnc2n1 | -11.6% (inactive) | -11.7% |  | 
